This is part of a sample that, as a whole, favours compounds with a hit. Of some 83,000 tested, about 20% had one in any assay.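 How to read the values: 0–100, growth inhibition (40 = 60% inhibited); 0, no net growth; -100 to 0, cell death (-40 = 40% of starting cells died; -100 = all dead).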 Unmarked numbers belong to inactive results. Active and inactive are the calls of the source. Rule for the calls: active = growth percent below 10; inactive = the rest.

Some test systems named below: SK-MEL-2 melanoma; EKVX NSCLC; SN12C renal; UO-31 renal; TK-10 renal; ACHN renal; CAKI-1 renal; A498 renal; CCRF-CEM leukemia; MOLT-4 leukemia; SR leukemia; RPMI-8226 leukemia; OVCAR-8 ovarian; OVCAR-5 ovarian; OVCAR-4 ovarian; SK-OV-3 ovarian; OVCAR-3 ovarian; HS 578T breast; NCI/ADR-RES ovarian; IGROV1 ovarian.
Holding throughout (assay): NCI-60 one-dose screen, 48 h (100 = growth as untreated, 0 = no growth, -100 = all killed)
What all share (conditions): 10 µM unless noted

`Cc1cc(=O)oc2cc(OCC(O)CNN3C(=O)c4cccc5c(N6CCN(C)CC6)ccc(c45)C3=O)ccc12` (configuration not stated): the growth is 92.2% with SK-MEL-2 melanoma; 97.3% with EKVX NSCLC; 88.9% with SN12C renal; 83.8% with UO-31 renal; 138% in the experiment with TK-10 renal; 91.2% in the experiment with ACHN renal. The growth in the experiment on CAKI-1 renal was 96.2%; with A498 renal, 122%; with CCRF-CEM leukemia, 96.7%; in the experiment on MOLT-4 leukemia, 90.4%; in the experiment on SR leukemia, 81.1%; in the experiment on RPMI-8226 leukemia, 97.4%. Moreover, the growth was 91.4% with OVCAR-8 ovarian; 112% with OVCAR-5 ovarian; 99.1% in the experiment on OVCAR-4 ovarian; 116% in the experiment with SK-OV-3 ovarian; 103% in the experiment with OVCAR-3 ovarian; 87.4% in the experiment on HS 578T breast. The growth in the experiment with NCI/ADR-RES ovarian is 89.4%.

With `COc1cc(CNC(=O)C[C@H](C)CCC=C(C)C)ccc1OCc1cn(-c2ccccc2Cl)nn1`, the growth in the experiment on SK-MEL-2 melanoma was 53.3%; with EKVX NSCLC it was 54%; in the experiment on SN12C renal, 69.6%; with UO-31 renal, 30.3%; in the experiment with TK-10 renal it was 93.1%; in the experiment on ACHN renal, 67.6%. In addition, the growth in the experiment on CAKI-1 renal was 46.3%; in the experiment on A498 renal, 107%; in the experiment on CCRF-CEM leukemia, 40.1%; with MOLT-4 leukemia it was 16.3%; with SR leukemia, 48.5%; in the experiment on RPMI-8226 leukemia, 47.6%. For the same molecule, the growth with OVCAR-8 ovarian is 49.8%; with OVCAR-5 ovarian, 93.1%; in the experiment with OVCAR-4 ovarian it was 33.3%; in the experiment with SK-OV-3 ovarian, 83%; in the experiment with OVCAR-3 ovarian, 83.6%; in the experiment on HS 578T breast, 81%. The growth in the experiment on NCI/ADR-RES ovarian is 24%.

Turning to `COc1ccc2[nH]cc(-c3cc(N)n4nc(-c5c[nH]c6ccccc56)cc4n3)c2c1`, the growth in the experiment with SK-MEL-2 melanoma was -63.7% (active); with EKVX NSCLC, 10.9%; with SN12C renal it was 49.1%; in the experiment on UO-31 renal, -74.9% (active); with TK-10 renal, -1.71% (active); in the experiment with ACHN renal, 8.14% (active). Further, the growth with CAKI-1 renal is -59.5% (active); in the experiment on A498 renal it was -0.442% (active); with CCRF-CEM leukemia, -20% (active); with MOLT-4 leukemia, -7.46% (active); with SR leukemia it was 11.1%; in the experiment on RPMI-8226 leukemia it was -11.5% (active). Also, the growth was -43.9% (active) in the experiment on OVCAR-8 ovarian; 7.37% (active) with OVCAR-5 ovarian; 30.9% in the experiment on OVCAR-4 ovarian; 3.49% (active) in the experiment on SK-OV-3 ovarian; 14.6% with OVCAR-3 ovarian; 37.2% in the experiment with HS 578T breast. In the experiment on NCI/ADR-RES ovarian, the growth was 27.7%.

As to `Cn1cc(-c2cc(N)n3nc(-c4c[nH]c5ccccc45)cc3n2)c2ccccc21`, the growth in the experiment on SK-MEL-2 melanoma is -88.2% (active); in the experiment on EKVX NSCLC, -96.1% (active); with SN12C renal, -85.5% (active); in the experiment on UO-31 renal, -83.5% (active); in the experiment with TK-10 renal, -93.4% (active); in the experiment on ACHN renal it was -100% (active). The growth is -100% (active) with CAKI-1 renal; -90.4% (active) with A498 renal; -20.6% (active) with CCRF-CEM leukemia; 9.25% (active) in the experiment on MOLT-4 leukemia; 12.1% in the experiment with SR leukemia; -3.23% (active) with RPMI-8226 leukemia. The growth in the experiment on OVCAR-8 ovarian is -83% (active); with OVCAR-4 ovarian, -34.7% (active); in the experiment with SK-OV-3 ovarian, -95.1% (active); in the experiment with IGROV1 ovarian, -79.8% (active); with OVCAR-3 ovarian, -79.4% (active); in the experiment on HS 578T breast it was -23.7% (active). For the same molecule, the growth in the experiment on NCI/ADR-RES ovarian is -40.6% (active).

For the molecule `FC(F)(F)c1cc2c(Cl)ncnc2n1CCN1CCOCC1`, the growth in the experiment with SK-MEL-2 melanoma is 47.7%; with EKVX NSCLC it was 92.8%; in the experiment with SN12C renal, 75.6%; in the experiment with UO-31 renal, -92.7% (active); in the experiment on TK-10 renal, 102%; with ACHN renal, -45.4% (active). Further, the growth in the experiment on CAKI-1 renal was 75%; in the experiment with A498 renal, 116%; with CCRF-CEM leukemia it was 36.6%; in the experiment on MOLT-4 leukemia, 20.2%; in the experiment with SR leukemia, -50.8% (active); with RPMI-8226 leukemia, 103%. Further, the growth is 64.7% in the experiment on OVCAR-8 ovarian; 98.4% with OVCAR-5 ovarian; 19.7% in the experiment on OVCAR-4 ovarian; 101% in the experiment on SK-OV-3 ovarian; 38.5% in the experiment on OVCAR-3 ovarian; 95.8% in the experiment on HS 578T breast. The growth in the experiment with NCI/ADR-RES ovarian was 81.4%.

For the molecule `O=C(CSc1nnc(-c2ccc(-c3nc4ccc(Cl)cc4[nH]3)cc2)o1)Nc1ccccc1`, the growth was 54.5% in the experiment with SK-MEL-2 melanoma; 21.1% in the experiment on EKVX NSCLC; 4.03% (active) in the experiment with SN12C renal; 60.6% in the experiment on UO-31 renal; 114% in the experiment on TK-10 renal; -56.4% (active) in the experiment on ACHN renal. Besides, the growth with CAKI-1 renal is -33.5% (active); in the experiment with A498 renal, 130%; in the experiment with CCRF-CEM leukemia it was 41.5%; with MOLT-4 leukemia it was 10.7%; with SR leukemia, 10.9%; in the experiment on RPMI-8226 leukemia, 45.6%. Moreover, the growth in the experiment on OVCAR-8 ovarian was -44.3% (active); in the experiment with OVCAR-4 ovarian, 37.9%; in the experiment with SK-OV-3 ovarian it was 66.3%; with IGROV1 ovarian, 70.8%; in the experiment on OVCAR-3 ovarian, 43.4%; in the experiment on HS 578T breast, 40.6%. The growth in the experiment with NCI/ADR-RES ovarian was 31.7%.

For `Fc1ccccc1CNc1nc(SCCN2CCOCC2)nc2c1cnn2CC(Cl)c1ccc(Br)cc1` (configuration not stated), the growth in the experiment on SK-MEL-2 melanoma is 31.1%; with EKVX NSCLC, 49%; in the experiment on SN12C renal, 53.2%; in the experiment with UO-31 renal, -6.44% (active); in the experiment with TK-10 renal it was 58.9%; in the experiment with ACHN renal, 25.1%. Besides, the growth in the experiment on CAKI-1 renal was 27%; in the experiment with A498 renal, 53.8%; in the experiment with CCRF-CEM leukemia it was 22.4%; with MOLT-4 leukemia, -25.2% (active); in the experiment on SR leukemia, -3.85% (active); in the experiment with RPMI-8226 leukemia, -6.83% (active). In addition, the growth in the experiment with OVCAR-8 ovarian is 43.8%; with OVCAR-5 ovarian, 71.3%; in the experiment with OVCAR-4 ovarian, 45%; in the experiment on SK-OV-3 ovarian, 58.3%; with OVCAR-3 ovarian it was 66.7%; in the experiment on HS 578T breast it was 17%. Besides, the growth in the experiment with NCI/ADR-RES ovarian was 33.5%.

Take `Cn1cc(Nc2ncnc(-c3ccc(N4CCCC4)c(C#N)c3)n2)cn1`: the growth was 88.4% with SK-MEL-2 melanoma; 95.3% in the experiment on EKVX NSCLC; 70.7% in the experiment with SN12C renal; 41.9% in the experiment with UO-31 renal; 66.2% with TK-10 renal; 52.3% with ACHN renal. Moreover, the growth with CAKI-1 renal is 22.4%; with A498 renal, 42.6%; with CCRF-CEM leukemia it was 72.2%; in the experiment with MOLT-4 leukemia, 65.5%; with SR leukemia, 28.7%; in the experiment with RPMI-8226 leukemia, 83.9%. For the same molecule, the growth was 84.4% in the experiment on OVCAR-8 ovarian; 85.4% with OVCAR-5 ovarian; 78.9% in the experiment with OVCAR-4 ovarian; 76.4% with SK-OV-3 ovarian; 81.6% with OVCAR-3 ovarian; 41.3% with HS 578T breast. Further, the growth in the experiment with NCI/ADR-RES ovarian is 67.3%.

These data come from PubChem BioAssay (NCI).
